Assay results reported in PubChem BioAssay (NCATS).
Several values for one entry are separate records, joined by “and”; a condition that tells them apart may be missing. Equal values may be shown once. Activity calls are given as the source filed them. The call rests on the fitted dose curve.

target: Glucocorticoid receptor (Homo sapiens) (UniProt P04150); assay: GR-EFC Redistribution (AID 451); conditions: CHO-K1 GR-EFC translocation, beta-gal luminescence, 2 h
Description: NIH Molecular Libraries Screening Centers Network [MLSCN]
NIH Chemical Genomics Center [NCGC]
The glucocorticoid receptor (GR) is a cytoplasmic receptor that belongs to the nuclear receptor family of ligand-dependent transcription factors. Upon glucocorticoid binding to its receptor, the glucocorticoid-GR complex translocates into the nucleus, where it binds as a dimer to specific DNA sequences (glucocorticoid response elements), enhancing or suppressing transcription of a wide variety of glucocorticoid-responsive genes. In addition to their important roles in normal physiology and metabolism, glucocorticoids are administered exogenously as treatments for a wide variety of allergic, autoimmune, and neoplastic conditions. Identification of compounds that modulate aspects of GR signalling would be useful in dissecting glucocorticoid response pathways as well as developing GR modulators with more targeted clinical effects.
Traditionally, GR modulators have been identified using receptor binding or direct transactivation assays. However, assays for glucocorticoid-dependent nuclear translocation can also be used to screen for compounds affecting GR signaling.
Immunocytochemical staining has been used to assay for GR translocation, but is not suitable for high throughout screening due to the multiple reagent addition and wash steps required. Recently, a novel cell-based GR assay in Enzyme Fragment Complementation (EFC) format was developed by DiscoveRx (Fremont, CA). The assay uses EFC of b-galactosidase (b-gal) as an indicator of GR-translocation in engineered CHO-K1 biosensor cells. The enzyme acceptor (EA) fragment of b-gal resides in the nucleus , as designed through the use of a proprietary set of sequence additions and modifications. The small peptide enzyme donor (ED) fragment of b-gal is fused directly to the C-terminus of GR, and is localized in the cytoplasm is the absence of receptor signaling. Upon binding to a GR ligand, the complex translocates to the nucleus, where intact enzyme activity is restored by complementation and b-gal activity is detected. We optimized this GR-EFC assay in homogenous 1536-well plate assay format for high throughput screening.
NCGC Assay Protocol Summary:
CHO-K1 cells stably expressing NLS-enzyme acceptor fragment (EA) of b-gal and GR-enzyme donor (ED) fragment of b-gal were maintained in F12 medium (Invitrogen, Carlsbad, CA) at 37 Celsius degrees under a humidified atmosphere containing 5% CO2 and 95% air. The medium contained 10% FBS, 2 mM L-glutamine, 50 U/ml penicillin 50 ug/ml streptomycin, and 250 ug/ml hygromycin and 500 ug/ml G418 (Invitrogen).
GR-translocation was measured beta-gal enzyme activity using the PathHunter Detection Kit containing cell membrane permeablizing reagent and beta-gal substrate (DiscoveRx, Fremont, CA). All compounds were screened as titrations from 0.6 nM to 46 uM final concentration. The assay was performed in 1536-well format as follows:
5 uL cell suspension (1,000 cells)/well
Incubation at 37 Celsius degrees for two hours
1.25 uL 1X detection buffer from the kit supplied by DiscoveRx
Incubation at room temperature for one hour
Read plate in luminescence mode in ViewLux plate reader (PerkinElmer)
Keywords: NIH Roadmap, MLSCN, MLI, MLSMR, GR-EFC, GREFC, qHTS, NCGC
Potency means the concentration at half of the fitted maximal effect.

Glucocorticoid receptor (Homo sapiens), sequence (P04150 whole entry, looked up): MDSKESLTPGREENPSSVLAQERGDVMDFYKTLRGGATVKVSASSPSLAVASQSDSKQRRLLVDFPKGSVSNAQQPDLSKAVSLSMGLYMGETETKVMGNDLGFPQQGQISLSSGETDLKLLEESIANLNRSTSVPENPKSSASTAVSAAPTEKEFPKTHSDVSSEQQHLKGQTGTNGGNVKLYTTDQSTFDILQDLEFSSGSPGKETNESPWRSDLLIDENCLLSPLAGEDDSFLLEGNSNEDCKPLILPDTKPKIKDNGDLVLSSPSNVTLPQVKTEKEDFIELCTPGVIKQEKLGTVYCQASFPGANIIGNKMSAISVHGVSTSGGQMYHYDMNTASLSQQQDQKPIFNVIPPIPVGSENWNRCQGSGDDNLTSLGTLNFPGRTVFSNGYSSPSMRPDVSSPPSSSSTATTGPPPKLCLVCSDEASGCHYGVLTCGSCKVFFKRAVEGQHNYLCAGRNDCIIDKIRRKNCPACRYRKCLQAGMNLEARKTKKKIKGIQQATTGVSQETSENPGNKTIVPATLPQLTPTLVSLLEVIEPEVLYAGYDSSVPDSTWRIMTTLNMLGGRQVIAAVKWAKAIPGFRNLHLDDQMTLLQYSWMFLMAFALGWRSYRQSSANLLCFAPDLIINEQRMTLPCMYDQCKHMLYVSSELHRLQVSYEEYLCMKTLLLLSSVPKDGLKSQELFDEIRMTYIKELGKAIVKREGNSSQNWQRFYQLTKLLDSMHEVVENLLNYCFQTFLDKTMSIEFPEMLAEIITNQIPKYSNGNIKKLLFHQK

Potency, inactive:
O=C(c1ccco1)N1CCC2(CCCN(c3ccccn3)C2)CC1 > 46 µM
COCCNc1ncnc2ccc(-c3ccccc3C(F)(F)F)cc12 > 46 µM
O=c1cnc2cnc(OCc3ccccc3)nc2n1Cc1ccc(F)cc1 > 46 µM
N#CCCn1c(=O)cnc2cnc(N3CCNCC3)nc21 > 46 µM
COc1ncc2nc(C)c(=O)n(-c3ccccc3)c2n1 > 46 µM
COc1cc2c3cc1Oc1c(OC)c(OC)cc4c1[C@@H](Cc1ccc(O)c(c1)Oc1ccc(cc1)C[C@@H]3N(C)CC2)N(C)CC4 > 46 µM
CCNc1ncc2nc(-c3cc(F)cc(F)c3)c(=O)n(Cc3cccs3)c2n1 > 46 µM
Cn1c(=O)c(-c2cc(F)cc(F)c2)nc2cnc(Oc3cccc(Cl)c3)nc21 > 46 µM
COCCn1c(=O)c(-c2cccc(F)c2)nc2cncnc21 > 46 µM
CN(Cc1ccco1)c1ncncc1-c1cccnc1 > 46 µM
O=S(=O)(c1ccccc1)N1CCC2(CCN(Cc3ccncc3)CC2)CC1 > 46 µM
COc1ccc(CNc2ccnc(-c3c(C)noc3C)n2)c(OC)c1 > 46 µM
CO/N=C(\C(=O)N[C@@H]1C(=O)N2C(C(=O)O)=C(COC(C)=O)CS[C@@H]12)c1csc(N)n1 > 46 µM and > 20.6 µM
O=c1c(-c2ccccc2)nc2cnc(Nc3ccccc3)nc2n1C[C@H]1CCCO1 > 46 µM
c1cn(-c2ccnc(-c3ccc4c(c3)OCO4)n2)cn1 > 46 µM
CCNc1ncc2ncc(=O)n(C[C@H]3CCCO3)c2n1 > 46 µM
O=C(Nc1cccc(F)c1)N1CC[C@@]2(CCCN(C(=O)c3ccncc3)C2)C1 > 46 µM
COc1ccc(C(=O)N2CCC[C@@]3(CCN(C(=O)NC(C)C)C3)C2)cc1 > 46 µM
COc1cccc(-c2cncnc2NCc2cccs2)c1 > 46 µM
COc1ccccc1CCn1c(=O)c(-c2ccc(F)c(F)c2)nc2cncnc21 > 46 µM
COc1ccc(-c2nc3cnc(OC)nc3n(C)c2=O)cc1 > 46 µM
CN1CCN(c2ccnc(-c3cccc(NS(C)(=O)=O)c3)n2)CC1 > 46 µM
COc1ccc2[nH]cc(CCNc3nc(-c4cccc(C#N)c4)nc4ccccc34)c2c1 > 46 µM
Cc1noc(C)c1-c1ccc2ncnc(NC3CC3)c2c1 > 46 µM
CS(=O)(=O)Nc1cccc(-c2nc(NCc3ccccc3)c3ccccc3n2)c1 > 46 µM
COc1ccc(-n2c(=O)c(-c3cccs3)nc3cnc(Nc4ccccc4)nc32)cc1 > 46 µM
COc1cccc(-c2nc(NC3CCNCC3)c3ccccc3n2)c1 > 46 µM
Cn1cccc1C(=O)N1CCC2(CCCN(C(=O)Nc3cccc(C#N)c3)C2)CC1 > 46 µM
CS(=O)(=O)Nc1cccc(-c2nccc(NCc3cccs3)n2)c1 > 46 µM
COc1ccccc1-c1cncnc1NCc1ccccc1 > 46 µM
O=C(c1cccc(F)c1)N1CCC[C@@]2(CCN(c3ccccc3)C2)C1 > 46 µM
COc1cccc(Nc2ncc3nc(CCc4ccccc4)c(=O)n(Cc4cccs4)c3n2)c1 > 46 µM
O=C(c1ccncc1)N1CCC2(CCCN(Cc3nccs3)C2)CC1 > 46 µM
CCNc1ncc2nc(-c3ccc(F)cc3)c(=O)n(-c3ccccc3)c2n1 > 46 µM
CC(C)NC(=O)N1CCCC2(CCN(C(=O)c3csnn3)CC2)C1 > 46 µM
COc1ccccc1CNc1ccnc(-c2ccccc2Cl)n1 > 46 µM
COc1ccccc1CNc1ccnc(-c2ccccc2C(F)(F)F)n1 > 46 µM
CCNc1ncc2nc(-c3ccc(F)cc3)c(=O)n(-c3ccc(OC)cc3)c2n1 > 46 µM
CC(=O)N1CCC2(CC1)CCN(c1ncccn1)CC2 > 46 µM
Cc1noc(C)c1-c1cncnc1Nc1ccccc1 > 46 µM
